Measurements reported in PubChem BioAssay AID493221 (Johns Hopkins Ion Channel Center, 2011).
Out of some 2,400 compounds screened, about 1,700 (71%) were called active.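 Rule for the calls: active = choline transporter activity left, mean of duplicates at 10 µM, below buffer-only control mean minus 3 SD; inactive = the rest.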 The set was probably picked from earlier hits. Not all results are given here.

Target: High affinity choline transporter 1 (Homo sapiens) (UniProt Q9GZV3)
Assay: human choline transporter blockers – cell-based, membrane potential dye, duplicate, confirmation (AID 493221)
Conditions: CHT-expressing cells, at 10 µM, LV-to-AA substituted CHT, HEK293 cells

Chain of High affinity choline transporter 1 (Homo sapiens) (Q9GZV3 whole entry, looked up): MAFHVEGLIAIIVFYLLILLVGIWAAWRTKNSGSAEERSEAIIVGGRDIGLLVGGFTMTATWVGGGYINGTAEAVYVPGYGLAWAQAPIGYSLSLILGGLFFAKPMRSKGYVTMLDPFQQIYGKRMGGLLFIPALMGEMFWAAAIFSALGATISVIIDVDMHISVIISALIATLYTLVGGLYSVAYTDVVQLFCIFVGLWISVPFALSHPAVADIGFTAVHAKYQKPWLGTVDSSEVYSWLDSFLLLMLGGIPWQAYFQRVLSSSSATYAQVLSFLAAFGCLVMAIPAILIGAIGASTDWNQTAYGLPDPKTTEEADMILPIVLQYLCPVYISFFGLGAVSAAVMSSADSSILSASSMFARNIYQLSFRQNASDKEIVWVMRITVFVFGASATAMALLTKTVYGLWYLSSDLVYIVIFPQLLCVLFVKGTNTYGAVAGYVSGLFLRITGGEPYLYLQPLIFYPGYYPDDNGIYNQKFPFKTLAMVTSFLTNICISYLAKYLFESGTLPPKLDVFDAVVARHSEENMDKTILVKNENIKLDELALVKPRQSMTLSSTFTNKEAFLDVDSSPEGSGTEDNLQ

Structure (SMILES) | CHT activity remaining % of control (active compounds read low)
O=C(C1CCN(S(=O)(=O)c2ccc(Br)s2)CC1)N1CCN(c2ccccc2)CC1 | 41.8% (active)
O=C(NCCCn1ccnc1)C(=O)c1cn(CC(=O)N2CCCCCC2)c2ccccc12 | 59.8% (active)
Cc1[nH]c2ccccc2c1C(=O)CN1CCCC(C)C1 (stereo not given) | 60.9% (active)
COc1ccc(-n2nnnc2CNC(=O)c2ccc3ccccc3c2)cc1 | 56.6% (active)
CCN(CC)Cc1c(C(=O)N/N=C/c2cccc(OCc3ccc(F)cc3)c2)nnn1-c1nonc1N | inactive
Cc1ccc2c(C)c(C(=O)N3CCC(N4CCC(C(=O)NC5CC5)CC4)CC3)oc2c1 | 61.6% (active)
Cc1cccc(-c2nc3ccc(C(=O)NCCN4CCN(C)CC4)cc3nc2-c2cccc(C)c2)c1 | 40% (active)
Cc1ccc(C(=O)NC2CCCC(C)C2C)cc1S(=O)(=O)N1CCCCC1 (stereo not given) | 43.5% (active)
CCOc1ccc(/C=C2\SC(=S)N(NC(=O)c3ccncc3)C2=O)cc1OC | 69.4% (active)
CC(=O)c1ccc(Oc2cc(C)nc(-n3nc(C)cc3C)n2)cc1 | inactive
CCN(CC)CCC(c1ccc2c(c1)OCO2)c1c(OC)cc(OC)c2c(-c3ccccc3)cc(=O)oc12 (stereo not given) | 70.5% (active)
Oc1c(Cl)cc(Cl)c(Cl)c1Cc1c(O)c(Cl)cc(Cl)c1Cl | 10.1% (active)
CC(=O)OCCOCn1cnn2c(=O)c(Br)c(C)nc12 | 37.2% (active)
Cc1ccc(S(=O)(=O)/N=C(/NC(=S)Nc2c(C)n(C)n(-c3ccccc3)c2=O)c2ccccc2)cc1 | 39.1% (active)
Cc1ccc2nc(Nc3ccccc3)cc(C)c2c1 | 49.7% (active)
Cc1c(C(=O)OC(C)C)sc(NC(=O)c2cccnc2)c1C#N | 61.9% (active)
COc1ccc(C(=O)NNC(=S)NC(=O)c2ccccc2)cc1 | 59.6% (active)
CCCCCn1c(=O)[nH]c2cc(C(=O)NCCCN3CCCCC3C)ccc2c1=O (stereo not given) | 35.4% (active)
Cc1ccccc1-n1nnc2c(=O)oc3ccccc3c21 | inactive
CNCC(O)c1ccc(O)c(O)c1 (stereo not given) | 33.7% (active)
CCNC(=O)CC1C(=O)N(c2ccc(F)cc2)C(=O)N1CCc1sccc1C (stereo not given) | inactive
CC(C(=O)NC1CCS(=O)(=O)C1)N1C(=O)/C(=C/c2ccc(Cl)cc2)SC1=S (stereo not given) | 69.7% (active)
O=C(Nc1nonc1-c1ccc(Cl)cc1)c1ccco1 | 68.2% (active)
COc1ccc2c(c1)OC(O)(C(F)(F)C(F)F)CC2=O (stereo not given) | 25.8% (active)
COc1ccc(N2C(=O)CNC2=S)cc1 | inactive
